# Results: PubChem BioAssay
# Activity calls are given as the source filed them. Unless noted, how the calls were made is not given here.
# Key:
# [1] = system: Wnt5a (protein binding on small-molecule microarray); test: Wnt5a binders on small-molecule microarray, primary screen, biophysical, 635/667 nm fluorescence (AID 1142); details: 635 nm fluorescence, higher = more signal;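 further: fluorescence read at 667 nm with signal to noise per printed feature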
# [2] = cell viability in Huh7 cells, primary screen, cytotoxicity control for HCV replication inhibitor project, CellTiter-Glo luminescence, basal, 48 h (AID 1143); details: Huh7 HCV replicon, higher = more signal, called active from +8 up or from −8 down;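 further: Huh7 hepatoma cells carrying a hepatitis C replication reporter with no stimulus; test concentration not given here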
# [3] = P. aeruginosa biofilm formation inhibitors, primary screen, PAO1 strain, BacTiter-Glo luminescence, LB-PBS (AID 1144); details: 12 h, higher = more signal
# [4] = CREB reporter modulators without forskolin, primary screen, cell-based, PC12, CRE-LacZ reporter, unstimulated (AID 1145); details: no forskolin, luminescence, 4.5 h, higher = more signal, called active from +8 up or from −8 down
# [5] = CREB reporter modulators under forskolin, primary screen, cell-based, PC12, CRE-LacZ reporter, forskolin-stimulated (AID 1146); details: luminescence, 4.5 h, higher = more signal, called active from +8 up or from −8 down;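 further: PC12 cells with 6xCRE LacZ reporter stimulated by forskolin 10 µM; beta-galactosidase reporter signal reflecting CREB driven transcription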
# [6] = target: Streptavidin (Streptomyces avidinii) (UniProt P22629); test: streptavidin binders on small-molecule microarray, primary screen, artefact control for SMM compound annotation, biophysical, 635/667 nm fluorescence (AID 1147); details: streptavidin binding, higher = more signal;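 further: signal reflects streptavidin binding to arrayed compounds as a control protein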
# Streptavidin (Streptomyces avidinii), sequence (P22629 whole entry, looked up): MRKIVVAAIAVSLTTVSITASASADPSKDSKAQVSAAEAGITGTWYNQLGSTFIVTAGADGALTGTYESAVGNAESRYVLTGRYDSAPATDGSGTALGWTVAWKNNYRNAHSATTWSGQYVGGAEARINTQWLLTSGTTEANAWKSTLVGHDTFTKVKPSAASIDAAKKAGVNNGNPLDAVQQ
# [7] = small-molecule binders of probe aInhba, primary screen, biochemical, small-molecule microarray, 635/667 nm fluorescence (AID 1148); details: higher = more signal;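 further: score merges 667nm spot fluorescence with signal-to-noise for antibody binding to printed compounds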
# Torsin-1A (Homo sapiens) [8] = target: Torsin-1A (Homo sapiens) (UniProt O14656); test: torsin A binders from cell lysate, primary screen, small-molecule microarray, wild-type, 635/667 nm (AID 1149); details: COS7 hTOR1A-WT lysate, 635 nm fluorescence, higher = more signal
# Torsin-1A (Homo sapiens), sequence (O14656 whole entry, looked up): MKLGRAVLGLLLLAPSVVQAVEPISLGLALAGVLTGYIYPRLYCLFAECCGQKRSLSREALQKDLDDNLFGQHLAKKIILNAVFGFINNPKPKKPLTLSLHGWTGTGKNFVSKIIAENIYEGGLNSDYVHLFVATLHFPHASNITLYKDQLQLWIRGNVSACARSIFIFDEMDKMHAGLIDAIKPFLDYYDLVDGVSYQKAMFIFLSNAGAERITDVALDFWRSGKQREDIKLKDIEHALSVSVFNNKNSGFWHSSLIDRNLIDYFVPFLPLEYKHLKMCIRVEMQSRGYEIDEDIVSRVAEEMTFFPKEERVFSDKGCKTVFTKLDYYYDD
# Torsin-1A (Homo sapiens) [9] = target: Torsin-1A (Homo sapiens) (UniProt O14656); test: small-molecule binders of mutant TOR1A in lysate, primary screen, cell lysate, small-molecule microarray, COS7 lysate, 635/667 nm fluorescence (AID 1150); details: COS7 hTOR1A mutant lysate, 635 nm fluorescence, higher = more signal;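 further: score pools 667 nm emission and signal to noise measuring lysate protein binding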
# [10] = system: Sonic hedgehog protein (Shh); test: small-molecule binders of Shh protein, primary screen, biochemical, small-molecule microarray, 635/667 nm fluorescence (AID 1151); details: small-molecule microarray binding, 635 nm fluorescence; higher = more signal;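 further: Shh protein binding to compounds spotted on small-molecule microarray slides; score combines spot fluorescence intensity with signal-to-noise across triplicate slides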
# [11] = E. coli DRC41 culture turbidity changes, primary screen, E. coli filamentation inducer project, strain DRC41, OD650, 48 h (AID 1152);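 further: E. coli MC1000 strain DRC41 lacking acrAB efflux pump and sulA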; details: E. coli DRC41 (acrAB sulA), higher = more signal, called active from +8 up or from −8 down
# [12] = small-molecule binders of probe aLefty1, primary screen, biochemical, small-molecule microarray, 635/667 nm fluorescence (AID 1153); details: higher = more signal;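 further: score merges spot fluorescence with signal-to-noise ratio from the scanned slide images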
# [13] = PSAC antagonists in infected red cells, primary screen, cell-based, P. falciparum Indochina, OD700, 1 h (AID 1154); details: P. falciparum Indochina infected RBC osmotic lysis, higher = more signal, called active from +8 up or from −8 down
# [14] = PSAC antagonists in infected red cells, primary screen, cell-based, P. falciparum Indochina, OD700, 2 h (AID 1155);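 further: lysis reports solute entry through the parasite surface anion channel PSAC; channel blockers reduce lysis of infected cells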; details: P. falciparum Indochina infected erythrocytes, osmotic lysis OD700; higher = more signal, called active from +8 up or from −8 down
# [15] = osmotic lysis modulators in infected erythrocytes, primary screen, PSAC antagonist project, cell-based, P. falciparum Indochina, OD700, 3 h (AID 1156); details: higher = more signal, called active from +8 up or from −8 down
# [16] = PSAC antagonists in infected red cells, primary screen, cell-based, P. falciparum Indochina, OD700, 18 h (AID 1157); details: P. falciparum Indochina infected erythrocytes, osmotic lysis OD700, 18 h; higher = more signal, called active from +8 up or from −8 down
# [17] = modulators of S6 phosphorylation in cells, primary screen, cell-based, A549, cytoblot, luminescence, serum-stimulated (AID 1158); details: A549 phospho-S6 cytoblot, 5 h, higher = more signal;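 further: serum-stimulated A549 lung adenocarcinoma cells; signal is phosphorylated S6 detected by cytoblot immunostaining with HRP secondary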
# [18] = target: NADPH oxidase 2 (Homo sapiens) (UniProt P04839); test: NOX2-dependent H2O2 signal modulators, primary screen, NOX inhibitor project, cell-based, HEK293-NOX2, PMA-stimulated, Amplex Red fluorescence (AID 1159); details: 45 min, higher = more signal, called active from +8 up or from −8 down; further: test concentration not given here
# NADPH oxidase 2 (Homo sapiens), sequence (P04839 whole entry, looked up): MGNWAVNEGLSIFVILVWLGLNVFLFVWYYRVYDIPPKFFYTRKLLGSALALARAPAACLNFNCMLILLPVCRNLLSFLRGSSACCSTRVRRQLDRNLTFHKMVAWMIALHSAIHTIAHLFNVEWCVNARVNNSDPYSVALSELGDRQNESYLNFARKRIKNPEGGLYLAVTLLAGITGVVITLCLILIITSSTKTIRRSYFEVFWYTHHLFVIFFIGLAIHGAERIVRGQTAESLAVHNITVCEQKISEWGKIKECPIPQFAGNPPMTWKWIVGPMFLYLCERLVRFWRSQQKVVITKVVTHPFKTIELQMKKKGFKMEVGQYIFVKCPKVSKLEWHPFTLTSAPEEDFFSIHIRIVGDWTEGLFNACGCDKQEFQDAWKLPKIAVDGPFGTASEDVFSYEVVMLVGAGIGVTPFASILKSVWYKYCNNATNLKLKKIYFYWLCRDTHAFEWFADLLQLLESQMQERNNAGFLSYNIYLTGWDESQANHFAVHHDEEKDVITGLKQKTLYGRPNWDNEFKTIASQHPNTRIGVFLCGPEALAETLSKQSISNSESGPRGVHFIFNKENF
# [19] = target: NADPH oxidase 4 (Homo sapiens) (UniProt Q9NPH5); test: NOX4-dependent H2O2 signal modulators, primary screen, NOX inhibitor project, cell-based, HEK293-NOX4, tetracycline-induced, Amplex Red fluorescence (AID 1160); details: 45 min, higher = more signal, called active from +8 up or from −8 down
# NADPH oxidase 4 (Homo sapiens), sequence (Q9NPH5 whole entry, looked up): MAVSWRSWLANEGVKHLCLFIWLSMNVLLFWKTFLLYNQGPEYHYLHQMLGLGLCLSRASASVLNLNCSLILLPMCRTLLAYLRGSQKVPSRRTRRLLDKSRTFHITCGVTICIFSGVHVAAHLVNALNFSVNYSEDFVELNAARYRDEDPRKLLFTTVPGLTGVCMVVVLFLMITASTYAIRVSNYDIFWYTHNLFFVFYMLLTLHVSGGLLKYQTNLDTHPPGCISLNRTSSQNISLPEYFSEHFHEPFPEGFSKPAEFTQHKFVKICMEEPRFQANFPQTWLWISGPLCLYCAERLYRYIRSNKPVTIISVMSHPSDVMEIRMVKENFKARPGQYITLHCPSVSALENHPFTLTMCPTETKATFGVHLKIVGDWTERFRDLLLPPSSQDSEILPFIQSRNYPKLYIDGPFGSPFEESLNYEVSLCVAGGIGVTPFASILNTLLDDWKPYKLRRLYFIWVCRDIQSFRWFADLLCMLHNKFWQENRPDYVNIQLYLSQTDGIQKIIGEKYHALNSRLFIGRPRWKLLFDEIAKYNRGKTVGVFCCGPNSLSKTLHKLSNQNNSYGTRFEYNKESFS
# [20] = target: NADPH oxidase 5 (Homo sapiens) (UniProt Q96PH1); test: NOX5-dependent H2O2 signal modulators, primary screen, NOX inhibitor project, cell-based, HEK293-NOX5, Amplex Red fluorescence (AID 1161); details: HEK293-NOX5, ionomycin, 45 min, higher = more signal
# NADPH oxidase 5 (Homo sapiens), sequence (Q96PH1 whole entry, looked up): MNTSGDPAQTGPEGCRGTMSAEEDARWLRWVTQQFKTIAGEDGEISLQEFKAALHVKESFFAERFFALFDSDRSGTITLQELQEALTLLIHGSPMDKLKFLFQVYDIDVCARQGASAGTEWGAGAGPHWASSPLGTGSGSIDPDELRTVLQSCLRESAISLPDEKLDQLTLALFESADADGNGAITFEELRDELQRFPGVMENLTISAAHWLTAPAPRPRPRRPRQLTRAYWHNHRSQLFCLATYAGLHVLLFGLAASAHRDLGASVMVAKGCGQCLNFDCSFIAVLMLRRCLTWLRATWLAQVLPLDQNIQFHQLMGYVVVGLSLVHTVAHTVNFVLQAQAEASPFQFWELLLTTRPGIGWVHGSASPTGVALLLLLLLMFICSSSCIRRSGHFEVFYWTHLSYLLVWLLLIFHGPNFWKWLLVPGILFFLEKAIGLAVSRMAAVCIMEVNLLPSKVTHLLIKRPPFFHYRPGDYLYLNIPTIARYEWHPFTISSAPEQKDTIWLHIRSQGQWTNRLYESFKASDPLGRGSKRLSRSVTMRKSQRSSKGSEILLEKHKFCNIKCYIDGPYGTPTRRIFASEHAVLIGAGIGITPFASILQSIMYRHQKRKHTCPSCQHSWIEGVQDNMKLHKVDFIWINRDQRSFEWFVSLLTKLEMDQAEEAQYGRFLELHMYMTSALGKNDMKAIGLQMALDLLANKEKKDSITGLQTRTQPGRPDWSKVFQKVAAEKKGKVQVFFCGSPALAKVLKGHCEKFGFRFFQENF
Structure (SMILES),composite z-score [1],z-score [2],z-score [3],z-score [4],z-score [5],composite z-score [6],composite z-score [7],composite z-score (Torsin-1A (Homo sapiens) [8]),composite z-score (Torsin-1A (Homo sapiens) [9]),composite z-score [10],z-score [11],composite z-score [12],z-score [13],z-score [14],z-score [15],z-score [16],z-score [17],z-score [18],z-score [19],z-score [20]
CC(C)=CCCC(C)=CC(O)C1C=CC2C(=O)N(C)C(=O)C2N1Nc1ccccc1 (stereo not given),0.485,-2.96 (inactive),-0.545 (inactive),-0.333 (inactive),-0.465 (inactive),1.87,0.115,-0.365,0.178,1.32,-1.5 (inactive),0.525,7.27 (inactive),2.86 (inactive),0.977 (inactive),1.93 (inactive),-0.595,-1.51 (inactive),-3.97 (inactive),-1.98
O=C1c2ccccc2[C@](Cc2ccccc2I)(C(=O)NCCN2CCOCC2)[C@H](c2ccc(CO)cc2)N1C1CCCCC1,0.379,-3.69 (inactive),0.155 (inactive),-0.168 (inactive),-0.0922 (inactive),0.934,0.216,0.873,0.469,1.52,0.0237 (inactive),0.373,3.66 (inactive),0.814 (inactive),0.664 (inactive),0.5 (inactive),-0.164,0.155 (inactive),0.784 (inactive),0.958
C=CCNC(=O)[C@@H]1[C@H]2C(=O)O[C@H](c3ccccc3)[C@H](c3ccccc3)N2[C@H](c2ccc(OCCO)cc2)[C@@]12C(=O)Nc1ccc(C#CCC(C(=O)OC)C(=O)OC)cc12,0.187,-3.86 (inactive),0.827 (inactive),0.488 (inactive),-1.19 (inactive),0.316,0.573,0.309,1.46,1.49,1.13 (inactive),0.0973,5.24 (inactive),1.59 (inactive),1.28 (inactive),0.653 (inactive),-0.186,2.32 (inactive),0.186 (inactive),0.236
[N-]=[N+]=NCc1ccccc1[C@@H]1OC(c2ccc(OCCCO)cc2)=N[C@]1(Cc1ccccc1)C(=O)NCC(O)CO (stereo not given in full),0.334,-1.58 (inactive),0.0756 (inactive),1.27 (inactive),-0.757 (inactive),0.255,0.84,0.281,0.294,-0.492,-0.0722 (inactive),0.484,13.5 (active),1.15 (inactive),0.942 (inactive),0.123 (inactive),-0.319,-0.847 (inactive),1.7 (inactive),-0.0855
C[C@H]1C2[C@H](Cc3ccccc3)NC(=O)[C@]23C(=O)N[C@H](Cc2ccccc2)C(=O)N2CCC[C@H]2C(=O)NC/C=C\C/C=C/C3[C@@H]2O[C@]12C (stereo not given in full),0.072,-0.832 (inactive),-1.44 (inactive),0.403 (inactive),-0.399 (inactive),0.206,-0.126,0.221,0.44,0.639,0.637 (inactive),-0.026,1.4 (inactive),-1.49 (inactive),-1.3 (inactive),-2.52 (inactive),0.477,0.977 (inactive),1.14 (inactive),1.73
COc1cc(NN2C(C(O)c3ccco3)C=CC3C(=O)N(c4ccccc4)C(=O)C32)cc(OC)c1OC (stereo not given),-0.286,-2.49 (inactive),-0.225 (inactive),0.0501 (inactive),-0.462 (inactive),0.0123,-0.153,-0.967,0.594,0.179,-1.37 (inactive),-0.441,0.886 (inactive),-1.47 (inactive),1.06 (inactive),-1.28 (inactive),1.29,-3.15 (inactive),-4.23 (inactive),-5.73
CC(C)C(O)C1C=CC2C(=O)NC(=O)C2N1Nc1ccc(Cl)cc1Cl (stereo not given),-0.0055,-0.158 (inactive),0.0631 (inactive),0.246 (inactive),0.0675 (inactive),-0.204,-0.0791,0.41,0.794,0.292,-1.3 (inactive),-0.114,1.41 (inactive),0.648 (inactive),-0.782 (inactive),0.997 (inactive),-1.23,-0.714 (inactive),-4.39 (inactive),-3.83
CCOC(=O)C[C@H]1[C@H](OC(=O)c2ccc(C(=O)c3ccccc3)cc2)[C@@H](NC(=O)c2ccc3ccccc3c2)c2cc(OCCCO)ccc2N1C(=O)Cc1ccc(OC)cc1,-0.354,-0.132 (inactive),-0.329 (inactive),-0.635 (inactive),-0.383 (inactive),0.271,-0.102,1.08,0.16,-0.006,0.739 (inactive),0.138,6.12 (inactive),0.448 (inactive),0.337 (inactive),0.184 (inactive),0.742,-0.992 (inactive),0.557 (inactive),0.161
